PubChem BioAssay (Tox21)
A number with no mark means an inactive call. Inconclusive results are not listed. Where a call stands in place of a potency, no number is given. The source made the active and inactive calls. Unless noted, calls come from the whole dose curve; as a rule, active = well fitted curve in the direction sought with a large enough effect in the repeat runs; inconclusive = weak or mixed curves; inactive = no such curve, though single readings can be large; an effect the other way counts as inactive or inconclusive.

Columns and labels:
[1] = A CellTox Green Cytotoxicity Assay to monitor cytotoxicity in HepG2 cells - 8 hour (AID 1224890); note: nearly all actives have a fitted effect of over 45% in size; note: potency is the fitted concentration of half-maximal effect
How it was run: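 HepG2 cells were seeded together with the CellTox Green dye at 600 cells/well, left 5 h at 37 C/5% CO2, then given compounds in DMSO. Fluorescence from dye bound to dead-cell DNA was read repeatedly over 40 h of treatment at 37 C.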

[2] = qHTS assay to identify small molecule antagonists of the estrogen receptor alpha (ER-alpha) signaling pathway using the BG1 cell line in the presence of 0.1 nM 17-beta-estradiol - cell viability counter screen (AID 1259241); note: nearly all actives have a fitted effect of over 40% in size; note: potency is the fitted concentration of half-maximal effect
How it was run: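 Estradiol-stimulated (0.1 nM) VM7Luc4E2 cells exposed to compounds 22 hr; viability measured by fluorescence of cleaved CellTiter-Fluor substrate after 30 min.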

[3] = qHTS assay to identify small molecule antagonists of the androgen receptor (AR) signaling pathway using the MDA cell line in the presence of 0.5 nM R1881 - cell viability counter screen (AID 1259242); note: nearly all actives have a fitted effect of over 45% in size; note: potency is the fitted concentration of half-maximal effect
How it was run: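 MDA-kb2 cells (human breast carcinoma, stably carrying MMTV-luciferase reporter) were exposed to compounds with 0.5 nM R1881 (final) for 16 hr at 37C, 0% CO2; viability then read as live-cell protease fluorescence (CellTiter-Fluor, 30 min) in the same wells.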

[4] = target: Estrogen receptor (Homo sapiens) (UniProt P03372); assay: qHTS assay to identify small molecule antagonists of the estrogen receptor alpha (ER-alpha) signaling pathway using the BG1 cell line in the presence of 0.1 nM 17-beta-estradiol (AID 1259244); note: nearly all actives have a fitted effect of over 50% in size; note: potency is the fitted concentration of half-maximal effect
Estrogen receptor (Homo sapiens), sequence (P03372 whole entry, looked up): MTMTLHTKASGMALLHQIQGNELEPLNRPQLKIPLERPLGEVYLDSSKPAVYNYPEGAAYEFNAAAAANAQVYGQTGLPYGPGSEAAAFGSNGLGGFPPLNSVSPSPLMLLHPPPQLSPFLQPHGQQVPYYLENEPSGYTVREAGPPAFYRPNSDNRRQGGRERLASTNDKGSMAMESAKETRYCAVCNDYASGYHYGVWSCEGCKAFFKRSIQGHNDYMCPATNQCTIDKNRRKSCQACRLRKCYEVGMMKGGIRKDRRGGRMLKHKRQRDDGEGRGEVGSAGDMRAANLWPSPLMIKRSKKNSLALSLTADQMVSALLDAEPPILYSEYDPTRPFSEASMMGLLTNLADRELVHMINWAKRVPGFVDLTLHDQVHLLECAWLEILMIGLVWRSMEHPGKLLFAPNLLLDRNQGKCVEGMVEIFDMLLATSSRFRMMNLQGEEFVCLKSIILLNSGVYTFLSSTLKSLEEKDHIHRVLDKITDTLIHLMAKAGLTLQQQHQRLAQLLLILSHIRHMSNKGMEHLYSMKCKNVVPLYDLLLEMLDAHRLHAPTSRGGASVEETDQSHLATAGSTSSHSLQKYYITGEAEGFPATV
How it was run: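 VM7Luc4E2 cells (endogenous full-length ER-alpha, stable 4xERE-luciferase) were grown 5 days in phenol red-free medium with charcoal-stripped FBS, then exposed 22 h at 37C to compounds plus 0.1 nM (final) 17beta-estradiol; ONE-Glo luminescence read-out.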

[5] = qHTS assay to identify small molecule phospholipidosis (PLD) inducers (AID 1259344; active = well fitted curve in the direction sought with a large enough effect; an effect the other way counts as inactive or inconclusive)
How it was run: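 HepG2 cells, 900/well, treated with compound plus LipidTOX Red for 24 h at 37 C; amiodarone positive and DMSO negative controls. Fixed with paraformaldehyde/Hoechst, then high-content imaging scored LipidTOX pit count and integrated intensity per well and per cell.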

[6] = qHTS assay to identify small molecule HDAC inhibitors (AID 1259364); note: nearly all actives have a fitted effect of over 45% in size; note: potency is the fitted concentration of half-maximal effect
How it was run: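 Wild-type HCT-116 cells were plated overnight, exposed to compounds for 2 h at 37 °C, then given HDAC-Glo class I/II luminogenic reagent for 30 min at room temperature before luminescence was read.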

[7] = qHTS assay to identify small molecule HDAC inhibitors - cell viability counter screen (AID 1259365); note: series mostly up to about 92 µM; nearly all actives have a fitted effect of over 50% in size
How it was run: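 After overnight seeding at 1,500 cells per well, wild-type HCT-116 cultures took up compounds in DMSO for 2hr at 37 C. Viable cell content came from luminescence with CellTiter-Glo.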

[8] = qHTS assay to identify small molecule agonists of the sonic hedgehog signaling (Shh) pathway - cell viability counter screen (AID 1259366); note: nearly all actives have a fitted effect of over 50% in size; note: potency is the fitted concentration of half-maximal effect
How it was run: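 Same-well cytotoxicity read. Gli1-Luc reporter 3T3 cells; compounds 24hr, 37C/5% CO2; CellTiter-Fluor fluorescence.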

[9] = qHTS assay to identify small molecule antagonists of the sonic hedgehog signaling (Shh) pathway - cell viability counter screen (AID 1259367); note: nearly all actives have a fitted effect of over 55% in size; note: potency is the fitted concentration of half-maximal effect
How it was run: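 NIH/3T3-derived Gli1-Luc reporter cells, 2,000/well, plated 4 hr before compound addition, then stimulated with conditioned medium for 24 hr at 37C. Viability measured in the same wells by CellTiter-Fluor fluorescence, reagent added at 23 hr for 1 hr.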

SMILES | Potency [1] | Potency [2] | Potency [3] | Potency [4] | Potency [5] | Potency [6] | Potency [7] | Potency [8] | Potency [9] | PLD induction [5]
CCCCOc1ccc(OCCCN2CCOCC2)cc1 | inactive | inactive | inactive | inactive | inactive | inactive | inactive | inactive | inactive | –
C=C(C)C(=O)OCCCCCCCCCCCCC | inactive | inactive | inactive | inactive | – | inactive | inactive | inactive | inactive | –
CC1(C)S[C@@H]2[C@H](NC(=O)C(c3ccccc3)S(=O)(=O)O)C(=O)N2[C@H]1C(=O)O (some centres undefined) | inactive | inactive | inactive | inactive | inactive | inactive | inactive | – | inactive | –
O[C@@H]1CO[C@H]2[C@@H]1OC[C@@H]2O | inactive | inactive | inactive | inactive | inactive | inactive | inactive | – | inactive | –
Cc1cc(C)c(N)cc1C | inactive | inactive | inactive | inactive | – | inactive | inactive | inactive | inactive | –
OCCOCC#CCOCCO | inactive | inactive | inactive | inactive | – | inactive | inactive | inactive | inactive | –
C[C@@H](CN(C)C)CN1c2ccccc2Sc2ccccc21 | inactive | inactive | inactive | inactive | – | inactive | inactive | – | – | –
O=C=Nc1ccc(Cl)c(Cl)c1 | inactive | inactive | inactive | inactive | – | inactive | inactive | inactive | inactive | –
C/C=C\C/C=C/CCCCCCCCOC(C)=O | inactive | inactive | inactive | inactive | – | inactive | inactive | inactive | inactive | –
O=C1C(=O)c2ccccc2C(O)=C1C1CCC(c2ccc(Cl)cc2)CC1 (centres undefined) | inactive | 26.6 µM (active) | 23.7 µM (active) | 26.6 µM (active) | inactive | inactive | inactive | inactive | inactive | –
CC1(C)[C@H](C(=O)O)N2C(=O)C[C@H]2S1(=O)=O | inactive | inactive | inactive | inactive | – | inactive | inactive | inactive | inactive | 7.08% [at 7.66 µM]
C=CC(=O)[O-].C=CC(=O)[O-].[Zn+2] | inactive | inactive | inactive | inactive | – | inactive | inactive | 53.2 µM (active) | – | –
O=C(O)CCc1nc(-c2ccccc2)c(-c2ccccc2)o1 | inactive | inactive | inactive | inactive | inactive | inactive | inactive | inactive | inactive | –
CCCCCCCCCI | inactive | inactive | inactive | inactive | – | inactive | inactive | inactive | inactive | –
O=c1[nH]c2ccc(Cl)cc2o1 | inactive | inactive | inactive | inactive | – | inactive | inactive | inactive | inactive | –
C=C1c2cccc(O)c2C(O)=C2C(=O)[C@]3(O)C(O)=C(C(N)=O)C(=O)[C@@H](N(C)C)[C@@H]3[C@@H](O)[C@H]12 | inactive | inactive | inactive | inactive | inactive | inactive | inactive | inactive | inactive | –
CN1CC(=O)N2[C@H](c3ccc4c(c3)OCO4)c3[nH]c4ccccc4c3C[C@@H]2C1=O | inactive | inactive | inactive | inactive | inactive | inactive | inactive | inactive | inactive | –
CC(C)=CC(=O)C=C(C)C | inactive | inactive | inactive | inactive | – | inactive | inactive | inactive | inactive | –
CCCCCC#CC(=O)OC | inactive | inactive | inactive | inactive | – | inactive | inactive | inactive | inactive | –
CCOC(=O)c1ccc(OCCN2C[C@H](O)[C@@H](O)[C@H](O)[C@H]2CO)cc1 | inactive | inactive | inactive | inactive | inactive | inactive | inactive | – | inactive | –
CN(C)CCC=C1c2ccccc2C=Cc2ccccc21 | inactive | inactive | inactive | inactive | – | inactive | inactive | inactive | inactive | –
CCc1ccccc1 | inactive | inactive | inactive | inactive | – | inactive | inactive | inactive | inactive | –
CCCC(=O)C(=O)O | inactive | inactive | inactive | inactive | – | inactive | inactive | inactive | inactive | –
COc1cc(C(=O)NCCCCCC(=O)O)cc(OC)c1OC | inactive | inactive | inactive | inactive | inactive | inactive | inactive | inactive | inactive | –
COC(=O)CCS | inactive | inactive | inactive | inactive | – | inactive | inactive | inactive | inactive | –
C(=C\c1ccccc1)/c1ccccc1 | inactive | inactive | inactive | inactive | – | 19.2 µM (active) | inactive | inactive | inactive | –
N#CCCN(CCO)CCO | inactive | inactive | inactive | inactive | – | inactive | inactive | inactive | inactive | –

SMILES | Potency [1] | Potency [2] | Potency [3] | Potency [4] | Potency [5] | Potency [6] | Potency [7] | Potency [8] | Potency [9] | PLD induction [5]
CC(C)C[C@H](NC(=O)[C@H](CCc1ccccc1)NC(=O)CN1CCOCC1)C(=O)N[C@@H](Cc1ccccc1)C(=O)N[C@@H](CC(C)C)C(=O)[C@@]1(C)CO1 | inactive | inactive | 16.8 µM (active) | 0.168 µM (active) | inactive | inactive | inactive | – | inactive | –
CC(C)Nc1cccnc1N1CCN(C(=O)c2cc3cc(NS(C)(=O)=O)ccc3[nH]2)CC1 | inactive | inactive | inactive | inactive | inactive | inactive | inactive | inactive | inactive | –
Cc1ccc(Cl)c(Nc2ccccc2C(=O)O)c1Cl | inactive | inactive | inactive | inactive | inactive | inactive | inactive | – | inactive | –
CC1(C)O[C@@H]2C[C@H]3[C@@H]4C[C@H](F)C5=CC(=O)C=C[C@]5(C)[C@H]4[C@@H](O)C[C@]3(C)[C@]2(C(=O)CO)O1 | inactive | inactive | inactive | inactive | inactive | inactive | inactive | – | inactive | –
CC[N+](CC)(CCNC(=O)C(=O)NCC[N+](CC)(CC)Cc1ccccc1Cl)Cc1ccccc1Cl | inactive | inactive | inactive | inactive | inactive | inactive | inactive | inactive | inactive | –
CCCCC(CC)COP(=O)(O)O (centres undefined) | inactive | inactive | inactive | inactive | – | inactive | inactive | inactive | inactive | –
C[C@]1(Cn2ccnn2)[C@H](C(=O)O)N2C(=O)C[C@H]2S1(=O)=O | inactive | inactive | inactive | inactive | inactive | inactive | inactive | inactive | inactive | –
CCOC(=O)C1=C(C)NC(C)=C(C(=O)OC)C1c1cccc(Cl)c1Cl (centres undefined) | inactive | inactive | inactive | inactive | inactive | inactive | inactive | inactive | inactive | –
CN1C(=O)OC(C)(C)C1=O | inactive | inactive | inactive | inactive | inactive | – | inactive | – | inactive | –
Nc1ncnc2c1ncn2[C@H]1CC[C@@H](CO)O1 | inactive | inactive | inactive | inactive | inactive | inactive | inactive | inactive | inactive | –
CCOC(=O)c1ccccc1C(=C1C=C(Br)C(=O)C(Br)=C1)c1cc(Br)c(O)c(Br)c1 | inactive | inactive | inactive | inactive | – | inactive | inactive | inactive | inactive | –
CC(C)(C)C(=O)C(=O)O | inactive | inactive | inactive | inactive | – | inactive | inactive | inactive | inactive | –
OC[C@H]1O[C@@H](n2cnc3c(=S)nc[nH]c32)[C@H](O)[C@@H]1O | inactive | inactive | inactive | inactive | inactive | inactive | inactive | inactive | inactive | –
C=C1CCC2CC1C2(C)C (centres undefined) | inactive | inactive | inactive | inactive | – | inactive | inactive | inactive | inactive | –
c1ccc2sc(SN(C3CCCCC3)C3CCCCC3)nc2c1 | inactive | inactive | inactive | inactive | – | inactive | inactive | – | inactive | –
C=CC(C)(CCC=C(C)C)OC(=O)CC(C)C (centres undefined) | inactive | inactive | inactive | inactive | – | inactive | inactive | inactive | inactive | –
CCC(C)COC(=O)CC(C)C (centres undefined) | inactive | inactive | inactive | inactive | – | inactive | inactive | – | inactive | –
O=C(O)CCCCCCCCCCCBr | inactive | inactive | inactive | inactive | – | 24.4 µM (active) | inactive | inactive | inactive | –
O=C(CCCN1CC=C(n2c(=O)[nH]c3ccccc32)CC1)c1ccc(F)cc1 | inactive | inactive | inactive | – | inactive | inactive | inactive | inactive | inactive | –
C1C[C@@H]2[C@H]3CC[C@H](C3)[C@@H]2C1 | inactive | inactive | inactive | inactive | – | inactive | inactive | inactive | inactive | –
OCCN1CCN(CCCN2c3ccccc3Sc3ccc(Cl)cc32)CC1 | 23.9 µM (active) | inactive | inactive | inactive | – | inactive | inactive | 13.3 µM (active) | 13.3 µM (active) | –
NCCNCCO | inactive | inactive | inactive | inactive | – | inactive | inactive | inactive | inactive | –
N#[N+]c1ccc2c(S(=O)(=O)[O-])cccc2c1O | inactive | inactive | inactive | inactive | – | – | inactive | – | inactive | –
CC(=O)Oc1ccc([N+](=O)[O-])cc1CCl | inactive | 54.5 µM (active) | 30.6 µM (active) | inactive | – | inactive | inactive | 27.3 µM (active) | 27.3 µM (active) | –
CCC1NC(=O)c2cc(S(N)(=O)=O)c(Cl)cc2N1 (centres undefined) | inactive | inactive | inactive | – | inactive | inactive | inactive | inactive | inactive | –
N#CCc1ccc(Cl)cc1Cl | inactive | inactive | inactive | inactive | – | inactive | inactive | inactive | inactive | –
